In all, about 340,000 compounds went through this assay and about 3,300 (0.97%) were called active. The sample holds actives, similar compounds and a random draw of the others, so the mix is not that of the screen. Unmarked numbers belong to inactive results.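 The calls were made as follows: active = inhibition above the mean over all tested compounds plus 3 SD (cut at about 30% in these data); inactive = the rest.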
These compounds were tested against Platelet-activating factor acetylhydrolase 2, cytoplasmic (Homo sapiens) (UniProt Q99487) (assay: inhibition of cytoplasmic PAF acetylhydrolase 2 – biochemical, fluorescence polarization, human, primary screen (AID 492956;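 also: inhibitors block probe labeling of enzyme so polarization drops; 0% = enzyme with DMSO and 100% = wells lacking PAFAH2 protein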)). Conditions: recombinant PAFAH2, FP-rhodamine activity probe, at 3.39 µM, active compounds read high.
`Cc1cc(NS(=O)(=O)c2ccc(NC(=S)NC(=O)c3ccc(F)cc3Cl)cc2)no1` was tested, and the inhibition was 3.92%. Compound `Cc1ccc(S(=O)(=O)N(C)C)cc1NC(=O)COC(=O)c1c(C)noc1C` has an inhibition of -9.47%. Compound `O=C(c1ccc(=O)[nH]c1)N(Cc1ccco1)C1(C(=O)NC2CCCCC2)CCCCC1` has an inhibition of -0.52%. `COc1cccc(NC(=O)COC(=O)c2ccc3ccccc3n2)c1` was tested, and the inhibition was -5.69%. Work on `COc1ccccc1-n1ccnc(SCC(=O)NC2CCCCC2)c1=O` yielded an inhibition of -2.23%. For `COCCNC(=O)/C(C#N)=C/c1cccc(OCc2ccccc2)c1`, the inhibition was 30.2% (active). In the case of `CCc1c(SCCC(=O)O)nc2ccccc2c1C`, the inhibition is reported as 33% (active). `O=C(COC(=O)c1cccnc1Cl)Nc1ccc(S(=O)(=O)N2CCOCC2)cc1` showed an inhibition of -2.28%. `COCCCN1C(=O)C(=O)/C(=C(/O)c2ccc(S(=O)(=O)N3CCOCC3)cc2)C1c1ccc(F)cc1` (stereo not given) gave an inhibition of 1.52%. For `CCc1ccc(N2CC(O)=C(c3nc4ccccc4c(=O)[nH]3)C2=N)cc1`, the inhibition was -1.39%. In the case of `Cc1cc(C(=O)CCC(=O)NNC(=O)c2ccccc2O)c(C)s1`, the inhibition is reported as 7.6%. `COc1ccc(Cc2n[nH]c(=S)n2NC(=O)Nc2ccc(C)cc2)cc1` was tested, and the inhibition was -2.45%. `Nc1ccc2nc3c(=O)[nH]c(=S)[nH]c3nc2c1` was tested, and the inhibition was 58.3% (active). With `COC(=O)CCSc1nccn1Cc1ccccc1` the inhibition was 3.07%. For `O=C(COC(=O)CNC(=O)c1ccccc1F)NCC(F)(F)F`, the inhibition was 1.7%. `CCn1cc(CN2CCN(CC(C)(C)C)C(CCO)C2)c2ccccc21` (stereo not given) showed an inhibition of 1.37%. In the case of `O=C(NCN1CCN(CCO)CC1)c1cnccn1`, the inhibition is reported as -3.5%. `O=C(Nc1nnc(SCc2c(Cl)cccc2Cl)s1)C1CCCO1` (stereo not given) was tested, and the inhibition was 35.8% (active). `O=C(O)CSc1nccc2ccccc12` gave an inhibition of 2.03%. `CC(CCc1ccccc1)NC(=O)COC(=O)c1ccc(F)cc1` (stereo not given) gave an inhibition of 28%. In the case of `CCCC1OC23CCCCC2C(C#N)(C#N)C1(C#N)C(=N)O3` (stereo not given), the inhibition is reported as 35.4% (active). In the case of `CCOc1ncccc1C(=O)OCC(=O)NC1CC1`, the inhibition is reported as 15.7%. `CCn1c(CNC(=O)c2ccccc2)nnc1SCC(=O)N1CCN(c2ccccc2)CC1` was tested, and the inhibition was -4.72%. For `O=C(COC(=O)c1cc2c(s1)CCCC2)NCc1ccccc1Cl`, the inhibition was 67% (active). In the case of `COc1cccc(NC(=O)[C@H](Cc2c[nH]c3ccccc23)NC(=O)[C@@H]2Cc3ccccc3CN2)c1`, the inhibition is reported as 4.49%. Compound `O=C(COC(=O)/C=C/c1cccc(Cl)c1)NCCc1ccccc1` has an inhibition of 20.5%. Work on `COc1ccc(S(=O)(=O)N2CCOCC2)cc1NC(=O)COc1ccccc1` yielded an inhibition of 6.32%. `COc1cccc(NC(=O)COc2cc(C)cc3oc(=O)cc(C)c23)c1` showed an inhibition of -3.3%. With `O=C(COC(=O)c1cccc(Cl)c1)NC1CCCCCCC1` the inhibition was 82.5% (active). For `Cc1ccsc1C(=O)OCC(=O)Nc1cccc(F)c1`, the inhibition was 90.7% (active). For `CCn1c(Cc2ccc(OC)cc2)nnc1SCC(=O)Nc1ccc(N2CCOCC2)cc1`, the inhibition was -3.23%. `Cc1ccc(S/C(=N\S(=O)(=O)c2ccc(Cl)cc2)c2ccccc2)cc1` showed an inhibition of 5.84%. With `CCCc1cc(=O)n2[nH]c(SCc3ccccc3)nc2n1` the inhibition was 58.2% (active). In the case of `CC1CC1C(=O)OCC(=O)Nc1cccc(F)c1` (stereo not given), the inhibition is reported as 78.9% (active). Compound `Cc1cc(-c2nnc(SCC(=O)Nc3ccc(S(N)(=O)=O)cc3)n2N)n[nH]1` has an inhibition of -4.23%. For `CC(=O)Nc1ccc(NC(=O)C(C)OC(=O)c2ccccc2C(=O)c2ccc(Cl)c([N+](=O)[O-])c2)cc1` (stereo not given), the inhibition was -5.1%. With `Cc1c2cnn(CC(=O)NCCCN3CC(C)CC(C)C3)c(=O)c2c(C)n1Cc1ccc(Cl)cc1` (stereo not given) the inhibition was 5.22%. `COC(=O)c1onc(-c2c(OC)cc(OC)cc2OC)c1C(=O)OC` gave an inhibition of -0.23%. With `O=C(NC1CCCC1)C1CC(=O)N(c2ccc(F)cc2)C1` (stereo not given) the inhibition was 5.88%. Work on `CC(=O)N1c2ccc(S(=O)(=O)N3CCC(C(=O)N4CCN(c5ccccc5)CC4)CC3)cc2CC1C` (stereo not given) yielded an inhibition of -4.15%. For `O=C(CSc1ccccc1)Nc1cccc(S(=O)(=O)N2CCOCC2)c1`, the inhibition was -0.86%. In the case of `CS(=O)(=O)Nc1ccccc1C(=O)OCC(=O)NC1CC1`, the inhibition is reported as 9.45%. `CCc1nnc(SCc2cccc(F)c2)nc1CC` was tested, and the inhibition was 0.34%. Compound `O=C(NCCNc1ccc([N+](=O)[O-])cc1)c1cccc2c(Br)cccc12` has an inhibition of 2.72%. In the case of `O=C(COC(=O)c1ccc2ncsc2c1)Nc1ccc(Cl)cc1`, the inhibition is reported as 81.4% (active). `O=C(Cc1ccc(NC(=O)C2CCCN(C(=O)C3CCCCC3)C2)cc1)Nc1cccc(C(=O)N2CCCCC2)c1` (stereo not given) showed an inhibition of -2.71%. `O=C(Nc1ccc(F)cc1)c1cccnc1N1CCOCC1` showed an inhibition of -2.86%. Compound `O=C1C=C(NS(=O)(=O)c2ccccc2)C(=O)c2ccccc21` has an inhibition of 5.32%. `COc1cc(C(=O)NN(CCC#N)C2=NS(=O)(=O)c3ccccc32)cc(OC)c1OC` gave an inhibition of 4.52%. In the case of `Cc1ccc2c(c1)N(C(=O)CCC(=O)N1CCc3ccccc3C1)CCO2`, the inhibition is reported as 1.77%. `CC(C)[C@H](NC(=O)N1CCn2c1nc1ccccc12)C(=O)NCc1ccc2c(c1)OCO2` gave an inhibition of -3.27%. Work on `CC(OC(=O)c1c(F)cccc1F)C(=O)NCCC1=CCCCC1` (stereo not given) yielded an inhibition of 8.3%. Work on `CC1=NC2(CCCc3c2no[n+]3[O-])N(O)C1(C)C` (stereo not given) yielded an inhibition of -4.68%. Compound `Cc1cc(C(=O)N2CCN(c3ccccn3)CC2)c(C)o1` has an inhibition of -1.14%. Compound `O=C(COc1ccccc1)Nc1ccc(F)cc1` has an inhibition of -4.21%. With `O=C(CO/N=C/c1ccccc1OC(F)F)NC1CCCC1` the inhibition was 4.52%. `O=C(NNC(=O)c1cc(S(=O)(=O)N2CCCCC2)ccc1Cl)c1ccccc1O` was tested, and the inhibition was 8.97%. For `O=C(OCc1cn(-c2ccc(Cl)c(Cl)c2)nn1)c1ccccc1Cl`, the inhibition was 44.2% (active). `COc1ccc(Cl)cc1C(=O)OCC(=O)NCc1cccs1` gave an inhibition of 1.83%. For `Cc1cnc(NC(=O)CSc2c(Cl)cccc2Cl)s1`, the inhibition was 38.4% (active).

Reference: PubChem BioAssay AID492956 (The Scripps Research Institute Molecular Screening Center, 2010)
